Measurements reported in PubChem BioAssay (NCATS).
Results filed as inconclusive are left out. A call without a number means that no potency is given here. Calls of active or inactive are those of the source. Calls follow the shape of the dose curve; as a rule, active = well fitted curve in the direction sought with a large enough effect; inconclusive = small, poorly fitted or top-dose-only effect, or another doubt; inactive = no such curve, though single readings can be large; an effect the other way counts as inactive or inconclusive.

assay: qHTS assay to identify small molecule inhibitors of chordoma cells - UCH-1 (AID 1259355); details: UCH-1 chordoma viability, CellTiter-Glo, 48 h, combination, with auranofin plus four topoisomerase inhibitors; series mostly up to 46.1 µM; also: nearly all actives have a fitted effect of over 55% in size
Procedure, shortened: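 Seed 800 cells per well; incubate overnight at 37 C, 5% CO2. Add test compounds (15 concentrations), then the auranofin–topoisomerase-agent combination. Incubate 48hr, add CellTiter-Glo, wait 30min, read luminescence.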
Potency is read from the fitted curve at half-maximal effect.

Question: Which Potency does the source give for `C#C[C@]1(O)CC[C@H]2[C@@H]3[C@H](C)CC4=C(CCC(=O)C4)[C@H]3CC[C@@]21C` here?
Answer: The Potency was “inactive”.

Question: With `OC[C@H]1O[C@@H]2O[C@H]3[C@H](O)[C@@H](O)[C@@H](O[C@H]4[C@H](O)[C@@H](O)[C@@H](O[C@H]5[C@H](O)[C@@H](O)[C@@H](O[C@H]6[C@H](O)[C@@H](O)[C@@H](O[C@H]7[C@H](O)[C@@H](O)[C@@H](O[C@H]8[C@H](O)[C@@H](O)[C@@H](O[C@H]1[C@H](O)[C@H]2O)O[C@@H]8CO)O[C@@H]7CO)O[C@@H]6CO)O[C@@H]5CO)O[C@@H]4CO)O[C@@H]3CO` as the compound, how does the Potency read?
Answer: The Potency was “inactive”.

Question: Which Potency does the source give for `O[C@@H](c1cc(C(F)(F)F)nc2c(C(F)(F)F)cccc12)[C@H]1CCCCN1` here?
Answer: The Potency was 35.5 µM (active).

Question: Which Potency does the source give for `Cc1nc(-c2ccc(Cl)cc2)oc1COC(C)(C)C(=O)O` here?
Answer: The Potency was “inactive”.

Question: With `CCCc1ncc(C[n+]2ccccc2C)c(N)n1` as the compound, how does the Potency read?
Answer: The Potency was “inactive”.

Question: With `CNCCCCOc1ccccc1Cc1ccccc1` as the compound, how does the Potency read?
Answer: Its Potency is “inactive”.

Question: Which Potency does the source give for `CCC(CC)(CC(=O)Nc1cccc(/C=C/c2nc(C3CCC3)cs2)c1)C(=O)O` here?
Answer: The Potency was “inactive”.

Question: For `C=CCN1CCc2nc(N)sc2CC1`, which Potency is on record?
Answer: The Potency was “inactive”.

Question: For `CCOc1ccc(NC(C)=O)cc1`, which Potency is on record?
Answer: The Potency was “inactive”.

Question: With `C[N+]12CCC(CC1)C(OC(=O)C(O)(c1ccccc1)c1ccccc1)C2` (configuration not stated) as the compound, how does the Potency read?
Answer: The Potency was “inactive”.

Question: With `N#C/C(=C1\SCC(c2ccccc2Cl)S1)n1ccnc1` (configuration not stated) as the compound, how does the Potency read?
Answer: The Potency was “inactive”.

Question: For `COc1ccc(C(=O)c2ccccc2)c(O)c1`, which Potency is on record?
Answer: The Potency was “inactive”.

Question: For `CCc1oc2ccccc2c1C(=O)c1cc(I)c(O)c(I)c1`, which Potency is on record?
Answer: The Potency was “inactive”.

Question: With `NC(=O)n1c(O)c(C(=O)c2cccs2)c2cc(Cl)ccc21` as the compound, how does the Potency read?
Answer: Its Potency is “inactive”.

Question: With `COc1ccc(CN(CCN(C)C)c2ncccn2)cc1` as the compound, how does the Potency read?
Answer: Its Potency is “inactive”.

Question: With `C[C@H]1[C@H]2CC[C@H]3[C@@H]4CC=C5C[C@@H](N(C)C)CC[C@]5(C)[C@H]4CC[C@]23CN1C` as the compound, how does the Potency read?
Answer: Its Potency is “inactive”.

assay: qHTS assay to identify small molecule inhibitors of chordoma cells - UCH-2 (AID 1259356); details: UCH-2 chordoma viability, CellTiter-Glo ATP luminescence, 48 h; series mostly up to 46.1 µM

Question: Which Potency does the source give for `CN(C)CCOC(=O)C(c1ccccc1)C1(O)CCCC1` (configuration not stated) here?
Answer: Its Potency is “inactive”.

Question: For `O=C(O)C1(C(=O)O)CCC1.[NH2-].[NH2-].[Pt+2]`, which Potency is on record?
Answer: Its Potency is “inactive”.

Question: With `CC(CNC1CCCCC1)OC(=O)c1ccccc1` (configuration not stated) as the compound, how does the Potency read?
Answer: The Potency was “inactive”.

Question: Which Potency does the source give for `O=C1C(=O)c2ccccc2C(O)=C1C1CCC(c2ccc(Cl)cc2)CC1` (configuration not stated) here?
Answer: Its Potency is “inactive”.

Question: Which Potency does the source give for `CN1CCN(C2=Nc3cc(F)ccc3Cc3ccccc32)CC1` here?
Answer: The Potency was “inactive”.

Question: With `CCOC(=O)Nc1ccc2c(c1)N(C(=O)CCN1CCOCC1)c1ccccc1S2` as the compound, how does the Potency read?
Answer: The Potency was “inactive”.

Question: With `CC(C)[C@@H]1CC[C@@H](C)CC1=O` as the compound, how does the Potency read?
Answer: The Potency was “inactive”.

Question: Which Potency does the source give for `CN=C(N)NCCC[C@H](N)C(=O)O` here?
Answer: The Potency was “inactive”.

Question: With `NS(=O)(=O)Cc1noc2ccccc12` as the compound, how does the Potency read?
Answer: The Potency was “inactive”.

Question: With `CCCCCCCCCCCCOCCOCCOCCOCCOCCOCCOCCOCCOCCO` as the compound, how does the Potency read?
Answer: Its Potency is “inactive”.

Question: With `OC[C@H]1O[C@@H](Oc2ccc(O)cc2)[C@H](O)[C@@H](O)[C@@H]1O` as the compound, how does the Potency read?
Answer: The Potency was “inactive”.

Question: Which Potency does the source give for `CC(C)=CCOc1ccc(/C=C/C(=O)c2ccc(OCC=C(C)C)cc2OCC(=O)O)cc1` here?
Answer: The Potency was “inactive”.

Question: With `CCCCN=C(N)N=C(N)N` as the compound, how does the Potency read?
Answer: The Potency was “inactive”.

Question: With `CCCN(CCC)S(=O)(=O)c1ccc(C(=O)O)cc1` as the compound, how does the Potency read?
Answer: Its Potency is “inactive”.

Question: For `CCO[C@@H]1O[C@H](C(COCc2ccccc2)OCc2ccccc2)[C@H](OCc2ccccc2)[C@H]1O` (some centres not stated), which Potency is on record?
Answer: Its Potency is “inactive”.

Question: Which Potency does the source give for `C[N+]1(C)CCC(=C(c2ccccc2)c2ccccc2)CC1` here?
Answer: The Potency was “inactive”.

Question: With `CC(=O)NC(=O)c1ccccc1O` as the compound, how does the Potency read?
Answer: Its Potency is “inactive”.

Question: With `CCOc1ccccc1OCCN[C@H](C)Cc1ccc(OC)c(S(N)(=O)=O)c1` as the compound, how does the Potency read?
Answer: Its Potency is “inactive”.

Question: For `CCN1/C(=C/C=C/c2sc3ccccc3[n+]2CC)Sc2ccccc21`, which Potency is on record?
Answer: Its Potency is 5.8 µM (active).

Question: For `Cc1cccc(C)c1NC(=O)c1ccccc1C(=O)O`, which Potency is on record?
Answer: Its Potency is “inactive”.

Question: Which Potency does the source give for `C#C[C@]1(O)CC[C@H]2[C@@H]3[C@H](C)CC4=C(CCC(=O)C4)[C@H]3CC[C@@]21C` here?
Answer: The Potency was “inactive”.

Question: For `OC[C@H]1O[C@@H]2O[C@H]3[C@H](O)[C@@H](O)[C@@H](O[C@H]4[C@H](O)[C@@H](O)[C@@H](O[C@H]5[C@H](O)[C@@H](O)[C@@H](O[C@H]6[C@H](O)[C@@H](O)[C@@H](O[C@H]7[C@H](O)[C@@H](O)[C@@H](O[C@H]8[C@H](O)[C@@H](O)[C@@H](O[C@H]1[C@H](O)[C@H]2O)O[C@@H]8CO)O[C@@H]7CO)O[C@@H]6CO)O[C@@H]5CO)O[C@@H]4CO)O[C@@H]3CO`, which Potency is on record?
Answer: Its Potency is “inactive”.

Question: Which Potency does the source give for `O[C@@H](c1cc(C(F)(F)F)nc2c(C(F)(F)F)cccc12)[C@H]1CCCCN1` here?
Answer: Its Potency is “inactive”.

Question: With `Cc1nc(-c2ccc(Cl)cc2)oc1COC(C)(C)C(=O)O` as the compound, how does the Potency read?
Answer: Its Potency is “inactive”.

Question: For `CCCc1ncc(C[n+]2ccccc2C)c(N)n1`, which Potency is on record?
Answer: The Potency was “inactive”.

Question: With `CNCCCCOc1ccccc1Cc1ccccc1` as the compound, how does the Potency read?
Answer: Its Potency is “inactive”.
